Screens as filed in PubChem BioAssay.
The list is not random: actives were taken first. Their share in the collection is about 5.5%.
Mito fusion act: mitochondrial division inhibition or fusion activation | S. cerevisiae fusion-defective mutant growth rescue, CellTiterGlo 48 h | Potency, µM (top dose mostly 46.1 µM), for inactives: top-dose growth rescue (activation), usual class: activators | hit rate 0.23% among 320,000 | AID 485298; further: % of control where 0% means no effect; nearly all actives have a fitted effect of over 45% in size
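S. cerevisiae fusion-defective temperature-sensitive mutants (e.g. fzo1-1, mgm1-5) grown 48 h at 37C in YPEG (ethanol/glycerol non-fermentable) medium with 23 nl compound per well; growth rescue read as CellTiterGlo luminescence.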
BCR signal inh: chronic active BCR signaling inhibition. ABC-DLBCL IkBa-CBG/CBR reporter, luminescence ratio, 4 h. Potency, µM (top dose mostly 46.1 µM), inactives show at the top dose activity change, negative = inhibition, hits mostly inhibitors. AID 493014. hit rate 0.05% among 340,000; active means well fitted inhibition curve with a large enough effect in the signal ratio, with a control signal flat, not every such curve was filed as active; inconclusive means small, poorly fitted or top-dose-only effect, or effect the other way, or a change in a side signal; the % refers to the signal ratio;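 further: plate controls were basal doxycycline-induced cells for no effect and cells given 10 µM MG132 for full effect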
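TMD8 ABC-DLBCL cells carrying doxycycline-inducible green luciferase fused to IkappaBalpha plus unfused red luciferase were exposed to compounds (up to 46 uM) for 4 hrs at 37C. Activity came from the overlap-corrected green/red luminescence ratio.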
a7 integrin act: integrin-mediated muscular dystrophy alleviation activation; Potency, µM (highest dose often 38.3 µM), for the others: at the top dose activation, actives largely listed as activators; AID 624291; hit rate 0.064% among 350,000; alpha7betagal myoblasts, beta-gal FDG fluorescence, 48 h;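 further: 100% = response of the positive control SU9516; nearly all actives have a fitted effect of over 60% in size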
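Alpha7betagal+/- myoblasts (passage 13) were plated 16-24 hr, then exposed to compounds (1:260 dilution of DMSO stock) for 48 hours at 37C. After MPER lysis, β-galactosidase reporter activity was read as FDG fluorescence (ex 480/em 540) after 30 minutes.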
uPA surface inh: blocks generation of uPA at the cell surface | AID 540303 | cell surface uPA generation assay, qHTS | Potency, µM (highest dose often 38.3 µM), without a hit: top-dose activity change, negative = inhibition, hits mostly inhibitors | hit rate 0.31% among 330,000; active means well fitted inhibition curve with a large enough effect; inconclusive means small, poorly fitted or top-dose-only effect; inactive means no such curve, though single readings can be large or run the other way; tested in mouse RAW 264.7 cells; further: on the % scale 0 is the no-effect control and ±100 the full control effect; nearly all actives have a fitted effect of over 55% in size
VP16 counter: counter-screen for ROR gamma inhibitors: Gal4-VP16 reporter. hit rate 3.5% among 310,000. Potency, µM (doses to about 53.6 µM), for inactives: top-dose activity, negative = inhibition, most hits filed as inhibitors. Drosophila S2 Gal4-VP16 UAS-luciferase, luminescence, 20 h;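 further: Gal4-VP16 expression switched on by copper sulfate through the metallothionein promoter; on the % scale 0 is the no-effect control and ±100 the full control effect; nearly all actives have a fitted effect of over 50% in size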
RORg inh: ROR gamma (mouse) transcription inhibition. AID 2551. Drosophila S2 Gal4-RORgamma UAS-luciferase reporter, 20 h. P51450. hit rate 5.4% among 310,000. Potency, µM (top dose mostly 53.6 µM), inactives show at the top dose activity change, negative = inhibition, usual class: inhibitors; further: on the % scale 0 is the no-effect control and ±100 the full control effect; nearly all actives have a fitted effect of over 60% in size
Target sequence (P51450 whole entry, looked up, the tested form may be a part): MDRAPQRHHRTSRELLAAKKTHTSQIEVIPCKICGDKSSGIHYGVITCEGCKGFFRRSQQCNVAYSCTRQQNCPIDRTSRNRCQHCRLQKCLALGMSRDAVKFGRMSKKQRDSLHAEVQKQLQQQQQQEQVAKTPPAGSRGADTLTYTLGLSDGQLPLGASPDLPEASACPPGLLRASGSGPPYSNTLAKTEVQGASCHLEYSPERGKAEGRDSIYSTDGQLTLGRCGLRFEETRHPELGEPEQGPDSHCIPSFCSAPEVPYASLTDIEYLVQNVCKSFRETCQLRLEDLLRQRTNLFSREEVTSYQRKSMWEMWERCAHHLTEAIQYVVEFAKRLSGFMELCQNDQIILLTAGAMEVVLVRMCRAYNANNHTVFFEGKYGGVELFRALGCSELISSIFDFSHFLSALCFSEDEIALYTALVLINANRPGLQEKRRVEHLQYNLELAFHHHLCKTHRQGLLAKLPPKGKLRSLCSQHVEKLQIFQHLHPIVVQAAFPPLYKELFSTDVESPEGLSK
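In this cell-based reporter format, copper sulfate (700 uM final) drives Gal4–ROR gamma fusion expression from a metallothionein promoter in Drosophila Schneider cells; compounds preincubated 1 hr, reporter read after 20 hr at ambient temperature.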
The depositor's hits bear a star; ? = inconclusive; . = no result given; ! = not confirmed by another sample; [ ] = another dose, or the depositor's remark. Unless noted, the call rests on the fitted dose curve; in most records, active means well fitted curve in the direction sought with a large enough effect; inconclusive means small, poorly fitted or top-dose-only effect, or another doubt; inactive means no such curve, though single readings can be large; an effect the other way counts as inactive or inconclusive. Potency means the concentration at half of the fitted maximal effect.

SMILES | Mito fusion act | BCR signal inh | a7 integrin act | uPA surface inh | VP16 counter | RORg inh
CC(=O)c1c(C)oc2ccc(NS(=O)(=O)c3ccc(F)cc3C)cc12 | 2.5% | ? | -23.6% | -14.1% | 12.6µM* | ?
CCOC(=O)CNC(=O)c1ccc(C)cc1 | -5.0% | 15.4% | 33.5% | 6.2% | -2.9% | 43.3%
COC(=O)c1cc(OC)c(OC)cc1NC(=S)Nc1cc(Cl)ccc1OC | 1.4% | ? | -3.1% | -2.7% | 1.41µM* | 1.26µM*
CCCCC(=O)c1ccc(O)cc1O | . | . | -7.0% | -0.3% | . | .
C/C(Cn1nnc([N+](=O)[O-])n1)=N\NC(=O)c1cccc(Cl)c1 | -7.2% | ? | -41.1% | -12.3% | ? | 10µM*
S=c1[nH]nc(-c2ccco2)n1/N=C/c1ccc(Cl)cc1Cl | 8.0% | 4.6% | -25.0% | -0.2% | 17.8µM* | 5.62µM*
O=C(c1cccc(C(=O)N(c2ccccn2)C2CCCCC2)c1)N(c1ccccn1)C1CCCCC1 | -2.8% | 0.7% | -21.5% | -0.6% | -0.9% | 16.1%
Cc1ccc(NC(=O)c2c(C(F)(F)F)nn(C)c2SCc2ccc(Cl)cc2)cc1C | 0.6% | 15.7% | -51.2% | . | -0.5% | 0.447µM*
S=C(NCc1ccccc1)NC1CCCCC1 | -5.2% | -7.0% | 17.5% | -2.3% | 17.8µM* | 3.98µM*
CCCc1ccc(C(C)NC(=S)NC2CCCCC2)cc1 (stereo unspecified) | -10.3% | -3.5% | -22.5% | -14.7% | 3.55µM* | 2.51µM*
O=C1c2ccccc2/C(=C\C#Cc2ccccn2)N1c1ccccc1 | . | ? | -45.3% | ? | . | .
CCCN(CC(=O)Nc1ccccc1C)C(=O)c1ccc(N2CCCCC2)c([N+](=O)[O-])c1 | 0.9% | -0.6% | -4.5% | -2.4% | . | .
Cc1ccccc1-c1nc(CN2CCC(C(=O)NC3CC3)CC2)c(C)o1 | -7.9% | -7.7% | 1.2% | 0.6% | 3.0% | -25.2%
Cc1ccc(-n2ncc3c(NCc4ccccc4)ncnc32)cc1Cl | . | 0.8% | . | . | . | .
O=C(c1ccc([N+](=O)[O-])o1)N1CCc2ccccc2C1 | -10.5% | 1.7% | ? | 7.08µM* | 6.9% | -29.7%
O=C(Nc1cc(C(F)(F)F)ccc1Cl)c1ccncc1 | -1.0% | -12.9% | 8.2% | -1.6% | 6.9% | -2.6%
CC(C)=NOc1cc(NC(=O)CCl)cc([N+](=O)[O-])c1 | -39.7% | ? | -52.8% | -14.5% | 7.08µM* | 10µM*
O=C(c1cc(COc2ccc(F)cc2Cl)on1)N1CCC(c2ccncc2)CC1 | -4.0% | 7.5% | 0.0% | -4.1% | 7.08µM* | 11.2µM*
O=C(Nc1cccc(Cl)c1)Nc1cccc(C(=O)O)c1 | -0.9% | ? | -19.0% | -5.4% | -27.7% | -37.3%
C(=N\Nc1nc2ccccc2[nH]1)/c1ccccn1 | -0.7% | ? | -51.5% | ? | 1.12µM* | 0.562µM*
c1ccc(N2CCN(c3nc4cc5c(cc4s3)OCCO5)CC2)cc1 | -3.8% | ? | 5.5% | 0.1% | -10.8% | -33.9%
CCCCN1CCCc2cc(CN(CCCN3CCOCC3)C(=O)Nc3ccc(CC)cc3)ccc21 | . | 1.7% | . | . | . | .
COc1ccc(C(C)(C)C)cc1NC(=O)COC(=O)CSCc1c(C)noc1C | 12.0% | ? | 23.8% | 0.6% | . | .
C[C@@H]1C(=O)CC2C(C)(C)CCC[C@]2(C)[C@@]1(O)CCc1ccoc1 (stereo partly specified) | . | . | . | . | -1.3% | -18.2%
O=c1cc(-c2ccc(F)cc2F)[nH]c2ccccc12 | 3.8% | ? | . | . | -1.7%[96.6 µM] | 8.91µM*!
SMILES | Mito fusion act | BCR signal inh | a7 integrin act | uPA surface inh | VP16 counter | RORg inh
CC(C)(C)c1ccc(-c2noc(CCC(=O)Nc3cccnc3)n2)cc1 | 30.7% | ? | 24.4% | -9.2% | ? | 0.0631µM*
CCc1ccc(N2CC(C(=O)N/N=C/c3cc([N+](=O)[O-])ccc3O)CC2=O)cc1 (stereo unspecified) | 0.1% | 3.8% | 9.2% | -6.8% | 10µM* | 4.47µM*
c1cncc(-c2cc(-n3ccnc3)ncn2)c1 | . | . | . | . | 1.8% | 14.7%
CCOc1nc2cnccc2n(CC(=O)Nc2ccccc2C(=O)OC)c1=O | 2.6% | -14.5% | -2.1% | -2.5% | -0.8% | -2.8%
COc1cc2c3nnc(-c4ccc(F)cc4)c-3cn(Cc3ccccc3F)c2cc1OC | -2.4% | ? | 0.0% | 3.7% | 5.01µM* | 6.31µM*
Cc1ccc(S(=O)(=O)NC(=O)NC2CCCC2)cc1 | . | . | . | . | 4.8% | 18.2%
O=C(c1cc(COc2ccc3ncccc3c2)on1)N1CCCCCC1 | -31.6% | -6.7% | -13.2% | -5.9% | ? | ?
CN(CCCn1c(=S)[nH]c2ncccc2c1=O)Cc1ccccc1 | -4.2% | 1.0% | -7.2% | 3.3% | -10.9% | -40.7%
CC(C)c1nc(=S)c2ccccc2[nH]1 | -8.8% | -10.9% | 2.7% | -4.6% | 10µM* | 5.62µM*
Cc1ccc(/C=C\c2nccc3c2[nH]c2ccccc23)cc1 | -1.4% | ? | -18.8% | -13.1% | 3.16µM* | 0.631µM*
O=Cc1c[nH]c2ccc(C(=O)c3ccccc3)cc12 | -1.5% | ? | -16.9% | 3.0% | 9.6% | -1.4%[1.91 µM]
COc1ccc2c(c1)OC[C@H]1c3cc4c(cc3O[C@@H]21)OCO4 | . | . | . | . | 10.7% | 29.8%
O=[N+]([O-])c1ccc(-n2nnnc2-c2ccccc2)cc1 | 0.9% | 9.7% | -7.8% | 3.3% | 7.9% | -5.5%
COc1cc(O)sc1C=Nc1ccc(Cl)cc1Cl | -4.9% | 9.6% | 24.4% | 1.5% | -7.3% | -20.0%
CC1CCCN(C(=O)CN(C)S(=O)(=O)c2cccc3nsnc23)C1 (stereo unspecified) | 0.6% | 2.0% | 18.7% | -3.5% | -1.9% | 0.8%
CCc1cc(C(=O)N2CCN(S(=O)(=O)c3ccc(Cl)cc3)CC2)sc1C | -2.9% | 5.6% | 10.1% | -4.7% | . | .
O=C(CSc1nnc(NC(=O)c2c(F)cccc2F)s1)NCC1CCCO1 (stereo unspecified) | 3.4% | 3.5% | -1.9% | -4.3% | . | .
COc1c2c(cc3c1C(CC(O)C(C)C)N(C)CC3)OCO2 (stereo unspecified) | . | . | . | . | -3.8% | -1.7%
Cc1ccc(/C=N/NC(=O)c2cccc(S(=O)(=O)Nc3cccc(Cl)c3)c2)o1 | -3.8% | 0.5% | 13.0% | -2.5% | ? | 12.6µM*
S=c1nc(C2CC2)[nH]c2ccccc12 | -4.3% | ? | -19.7% | 4.1% | 5.62µM* | 3.55µM*
C=CC[n+]1c(-c2ccc(OC)c(OC)c2)csc1NNC(=O)Nc1ccccc1 | -9.6% | -23.5% | -63.1% | -27.5% | ? | 10µM*
Cc1ccccc1OCC(=O)NC(=S)Nc1ccc(N2CCCC2)cc1 | -4.5% | -8.6% | -32.1% | -3.8% | 8.91µM* | 8.91µM*
O=C(Nc1ccccn1)c1ccc(S(=O)(=O)N2CCCCC2)cc1 | -2.9% | ? | -5.6% | -9.0% | . | .
O=C(N/N=C/c1ccc2c(c1)OCO2)c1ccc2c(c1)OCO2 | -0.4% | ? | 1.1% | 2.5% | 11.3% | -32.6%
COc1cccc(C(=O)O/N=C(\N)Cc2ccc(Cl)cc2)c1 | -27.0% | 4.7% | 1.6% | -4.1% | 12.6µM* | -37.9%
